Data: PubChem BioAssay AID651650 (Sanford-Burnham Center for Chemical Genomics, 2012)

target: Neuropilin-1 (Homo sapiens) (UniProt O14786); test: blockers of CendR peptide binding to NRP-1 – biochemical, FP and AlphaScreen panel, dose response (AID 651650); settings: NRP-1 b1b2 / RPARPAR peptide binding, FP or AlphaScreen; run 1, at 100 µM (top of the series)
Sequence (O14786 whole entry, looked up): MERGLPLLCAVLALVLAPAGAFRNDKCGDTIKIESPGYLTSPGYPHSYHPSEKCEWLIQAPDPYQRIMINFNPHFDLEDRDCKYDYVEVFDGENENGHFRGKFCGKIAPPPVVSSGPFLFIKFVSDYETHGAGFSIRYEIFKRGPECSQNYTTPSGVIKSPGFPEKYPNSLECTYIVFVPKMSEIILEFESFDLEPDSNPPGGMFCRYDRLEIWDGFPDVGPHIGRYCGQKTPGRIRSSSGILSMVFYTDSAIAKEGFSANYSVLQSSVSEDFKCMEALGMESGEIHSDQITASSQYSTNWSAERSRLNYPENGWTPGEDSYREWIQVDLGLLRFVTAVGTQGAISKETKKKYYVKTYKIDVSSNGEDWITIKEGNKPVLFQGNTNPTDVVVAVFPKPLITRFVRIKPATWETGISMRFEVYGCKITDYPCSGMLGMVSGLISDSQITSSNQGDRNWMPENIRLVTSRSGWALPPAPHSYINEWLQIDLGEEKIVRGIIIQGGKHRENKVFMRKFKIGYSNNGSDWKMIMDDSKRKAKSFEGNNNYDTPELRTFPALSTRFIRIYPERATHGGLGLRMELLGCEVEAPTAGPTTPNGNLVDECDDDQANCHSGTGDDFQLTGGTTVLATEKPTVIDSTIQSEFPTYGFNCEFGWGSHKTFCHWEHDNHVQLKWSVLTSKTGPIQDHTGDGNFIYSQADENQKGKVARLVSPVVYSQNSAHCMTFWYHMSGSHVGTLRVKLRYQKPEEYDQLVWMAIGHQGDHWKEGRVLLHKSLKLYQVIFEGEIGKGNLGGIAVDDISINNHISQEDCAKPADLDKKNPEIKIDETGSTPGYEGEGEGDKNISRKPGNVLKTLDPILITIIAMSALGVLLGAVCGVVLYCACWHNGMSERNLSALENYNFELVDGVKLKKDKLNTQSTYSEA

| SMILES | inhibition [%] |
| --- | --- |
| O=[N+]([O-])c1ccc(-n2nnnc2CN2CCCCC2)cc1 | 22.7 |
| C=C(C)COc1ccc(-c2[nH]ncc2-c2ccccc2)c(O)c1 | 16.9 |
| CC(C)C1=C2CCCCC2NC(=O)N1 (stereo not drawn) | 32.2 |
| CCOc1ccc(N2C(=O)CC(N3CCN(c4ccc(Cl)cc4)CC3)C2=O)cc1 (stereo not drawn) | 86.2 |
| O=c1[nH]c(Nc2ccccn2)cc2ccccc12 | 81.1 |
| Cc1ccc(C(=O)Nc2ccccc2-c2ccccc2)cc1S(=O)(=O)Nc1ccccc1 | 32.1 |
| CC(=NN(Cc1ccccc1)c1ccccc1)c1ccccc1 | 87.9 |
| O=C(NCCCN1CCCCCC1)c1ccc(CS(=O)(=O)Cc2ccccc2F)o1 | 40.3 |
| Cc1cc(C)n2c(SCC(=O)Nc3cccc(S(N)(=O)=O)c3)nnc2n1 | -5.38 |
| CC(C)(C)n1cnc2cc(NC(=O)c3ccccc3)ccc21 | 95.9 |
| CN(C(=O)COC(=O)c1cnc(Cl)c(Cl)c1)C1CCCCC1 | 49.2 |
| CCCc1c(O)c2ccccc2[nH]c1=O | 5.68 |
| CC(=O)OC[C@@H]1CN(Cc2cccc(C(F)(F)F)c2)C[C@H](n2cnc3c(NCc4ccco4)ncnc32)O1 | 54.5 |
| CN(C(=O)COC(=O)c1nc(-c2ccccc2)n(-c2ccccc2)n1)C1CCS(=O)(=O)C1 (stereo not drawn) | -0.283 |
| COc1ccc(N=C2C(=Nc3ccc(OC)cc3)N(c3ccc(N(C)C)cc3)C(=S)N2c2ccc(OC)cc2)cc1 | 50.6 |
| Cc1cc2c(=O)[nH]cnc2s1 | 13.4 |
| O=C1CCCN1CCCNc1nc(NCc2cccs2)nc2ccsc12 | 81.3 |
| NC(=O)c1c(NC(=O)C(=O)N2CCOCC2)sc2c1CCCC2 | 16.2 |
| COc1ccc(Nc2nc(-c3cccnc3)nc3ccccc23)cn1 | 68.3 |

| SMILES | inhibition [%] |
| --- | --- |
| CC(=O)Nc1ccc(NC(=O)C2CC(=O)N=C(N)S2)cc1 (stereo not drawn) | 95.5 |
| O=c1c2cn[nH]c2nc(SCc2ccccc2F)n1-c1ccc(Br)cc1 | 53.3 |
| COc1ccc(C(C(=O)NC(C)(C)C)N(C(=O)CCC(=O)Nc2cc(C)on2)c2c(C)cccc2C)cc1 (stereo not drawn) | 42.7 |
| CC(CN1CCCCC1)OC(=O)c1ccc(Cl)cc1Cl (stereo not drawn) | 30.1 |
| Cn1c(=O)c2c(nc(OCc3cccnc3)n2Cc2ccccc2)n(C)c1=O | 66.1 |
| COc1cccc(OCC(=O)NNC(=S)Nc2ccc(Cl)cc2Cl)c1 | 27.2 |
| COc1ccccc1N1CCN(C(=O)C2c3ccccc3Oc3ccccc32)CC1 | 38.7 |
| CCn1c(N)c(C(=O)NCc2cccnc2)sc1=S | 100 |
| COC(=O)CCCC1=CC2=CC(=O)C(C)(OC(=O)c3cccs3)C(=O)C2=CN1CCCCO (stereo not drawn) | 38.6 |
| O=S1(=O)CCOC[C@H](Cc2ccccc2)N1Cc1ccccc1F | 46.5 |
| CN1C(=O)c2oc3ccccc3c(=O)c2C1c1ccccn1 (stereo not drawn) | 82.2 |
| COc1ccc(Cl)cc1S(=O)(=O)N1CCN(CC(=O)C(C)(C)C)CC1 | -4.16 |
| CCCCCc1c(-c2cccc(Cl)c2)ncn1CCc1ccccc1OC | 51.8 |
| COc1cc(C(=O)OCCCOC(=O)c2cc(OC)c(OC)c(OC)c2)cc(OC)c1OC | 13.4 |
| COc1ccc(NC(=O)C(C)Sc2ccccc2)cc1 (stereo not drawn) | 13.5 |
| OCCC1CCCCN1CC(O)COCc1ccc(Cl)cc1 (stereo not drawn) | 22.3 |
| CCCCn1nnnc1C(c1cc2ccccc2o1)N(C)Cc1ccc(Cl)c(Cl)c1 (stereo not drawn) | 104 |
| NC(=O)C1CCCN(C(=O)c2ccc3nc(Cc4cccc(Cl)c4)oc3c2)C1 (stereo not drawn) | 101 |
| N#Cc1ccc(COC(=O)c2cnc(Cl)c(Cl)c2)cc1 | 36.5 |
